The campaign covered roughly 220,000 compounds. About 1,500 (0.68%) were called active.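 Rule for the calls: active = Hck-Nef kinase inhibition above about 50% (limit read from the data); inactive = inhibition below that limit.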 Shown is part of a subset that was picked to be rich in actives.

For the experiment, the target named is Tyrosine-protein kinase HCK (Homo sapiens) (UniProt P08631). Kind of experiment: Hck:Nef complex kinase activity blockers – biochemical, Z-Lyte FRET, 384-well, Hck-YEEI, primary screen (AID 463187).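 Note: 0% = DMSO with Hck plus Nef and 100% = Hck alone without Nef.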 The settings on record: Recombinant Hck-YEEI plus Nef, Z-Lyte FRET kinase assay; at 20 µM; stronger effect = higher value.
Sequence of Tyrosine-protein kinase HCK (Homo sapiens) (P08631 whole entry, looked up): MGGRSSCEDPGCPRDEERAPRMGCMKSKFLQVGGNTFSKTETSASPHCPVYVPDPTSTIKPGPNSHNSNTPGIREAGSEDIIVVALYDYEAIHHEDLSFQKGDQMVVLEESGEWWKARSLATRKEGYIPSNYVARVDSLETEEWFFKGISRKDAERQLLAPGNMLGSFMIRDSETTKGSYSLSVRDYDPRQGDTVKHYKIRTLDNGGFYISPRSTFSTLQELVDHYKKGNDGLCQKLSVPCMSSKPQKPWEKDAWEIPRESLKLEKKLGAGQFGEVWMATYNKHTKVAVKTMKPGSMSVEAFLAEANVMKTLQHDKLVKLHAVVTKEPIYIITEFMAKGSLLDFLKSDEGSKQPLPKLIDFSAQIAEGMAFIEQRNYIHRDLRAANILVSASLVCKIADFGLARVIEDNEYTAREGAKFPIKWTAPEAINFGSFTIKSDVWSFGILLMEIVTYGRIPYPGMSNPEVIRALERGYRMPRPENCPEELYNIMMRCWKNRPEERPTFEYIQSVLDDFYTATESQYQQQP
What is called inhibition is the drop in the measured response relative to a control, in per cent. In the case of `Cc1cc(C(=O)N/N=C/c2ccc(O)c([N+](=O)[O-])c2)c(C)n1-c1ccc(F)cc1`, the inhibition was 18.7% (inactive). To `CCCc1cc(=O)oc2c(C)c(O)c(CN3CCCCC3)cc12` belongs 31% (inactive). In the case of `COc1ccc(C2=NN(C(=O)CCC(=O)O)C(c3cccs3)C2)cc1OC` (stereo not given) it was 19.1% (inactive); in that of `Cc1ccc(CN(C(=O)c2sc3ccccc3c2Cl)C2CCS(=O)(=O)C2)cc1` (stereo not given), 3.1% (inactive); in that of `COc1ccc(C(=O)n2nc(-c3ccc(Cl)cc3)nc2N)cc1OC`, 81.4% (active). For the compound `COc1ccc(Cl)cc1C(=O)NCc1cn(C)nc1C`, the inhibition is 0.825% (inactive). Consider `O=C(NC1CCCCCC1)c1cccnc1Sc1ccc(Cl)cc1`, for which the inhibition is 2.04% (inactive). In the case of `CCn1c(=O)c2cc(C(=O)Nc3cccc(C(C)=O)c3)sc2c2ccccc21` it was 53.6% (active). To `N/C(=N\S(=O)(=O)c1cc(C(F)(F)F)cc(C(F)(F)F)c1)c1cccs1` belongs -0.264% (inactive); to `Cc1ccc2cc(CCNC(=O)c3ccc4c(c3)OCO4)c(=O)[nH]c2c1`, 0.571% (inactive). To `CCOC(=O)c1cc2c(=O)n3ccccc3nc2n(CC(C)C)c1=NC(=O)c1c(-c2c(F)cccc2Cl)noc1C` belongs 8.32% (inactive); to `Cc1ccc(N2C(=O)CC(Nc3cccc4ccccc34)C2=O)cc1` (stereo not given), 20.6% (inactive).

For `Cc1nn(C)cc1CNC(=O)Nc1ccc(Cl)cc1`, the inhibition was 12.3% (inactive). In the case of `O=C(CN1CCN(c2ccc(O)cc2)CC1)Nc1cc(S(=O)(=O)N2CCOCC2)ccc1Cl` it was 12.6% (inactive).

With `CSCC[C@H](NC(=O)CCCn1nnc2ccccc2c1=O)C(=O)O`, the inhibition was 4.6% (inactive). Regarding `CCS(=O)(=O)c1ccc2c(c1)N(S(=O)(=O)c1ccccc1)CC(C(=O)O)O2` (stereo not given), the inhibition is 1.06% (inactive). In the case of `Cc1ccc(CSCC(N)C(=O)O)cc1` (stereo not given) it was 1.34% (inactive); in that of `CCCn1c(=NC(C)=O)c(C(=O)OCC)cc2c(=O)n3ccccc3nc21`, 95.9% (active). In the case of `O=C(O)Cc1sc(-c2ccccc2)nc1-c1cccs1` it was -10.1% (inactive); in that of `CC(C)Cn1cnc2c1c(=O)n(CC(O)c1ccccc1)c(=O)n2CC(C)C` (stereo not given), 1.05% (inactive). To `O=C1CSC(=S)N1/N=C/c1ccc(O)c([N+](=O)[O-])c1` belongs 118% (active). With `Cn1cnnc1Sc1ccc(CN2CCN(C3CCCC3)C(CCO)C2)o1` (stereo not given), the inhibition is -5.92% (inactive). To `CCCCCC(=O)Nc1ccc(S(=O)(=O)Nc2ccc(Cl)nn2)cc1` belongs -1.44% (inactive).

In the case of `C/C(CC(=O)Nc1ccc(C)cc1C)=N\NC(=O)C(C)C`, the inhibition is 14.7% (inactive). In the case of `O=C(NNC(=O)c1csc(-c2cccnc2)n1)Nc1ccc(Cl)cc1` it was 52.2% (active).
